The structures appear in SMILES notation. Records with an inconclusive call do not appear. The source made the active and inactive calls.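 Rule for the calls, unless noted: active = z-score of at least 1.8 in each of two replicates, scored against plate mean and spread of sample wells; inactive = the rest.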 Numbered stars: 1 amine (or outer) side, 2 acyl side, 3 side chain; on linkers, the order of the positions; unused ones are H or OH. Bridge positions count the residues as written; N and C are the ends. Square brackets hold non-standard residues; d marks the D form. Peptide text beside a SMILES is read from it. * marks the point of attachment. ξ: configuration not given here. ΔAla(Z-3-ureido) = NC(=O)N/C=C(\N)C(=O)O; X2 = NC1=NCCC(C(N[*:1])C(=O)[*:2])N1; ξβ3hOrn = NCCCC(N)CC(=O)*; Dap = NC[CH](N)C(=O)O

Test [1] in a line: enhancers of glutamate uptake in motor neurons, MN-1 cell line (AID 1612).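 Note: tested at 1 µM final; 0% = mean of DMSO vehicle wells on each plate; positive means more glutamate uptake than control and negative means less.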 Particulars: MN-1 motor neuron cells, stronger effect = higher value.
Test [2] is described as follows: reducers of polyQ inclusions in PC12 cells, cell-based, NGF-treated PC12, GFPQ80 (AID 1614).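 Note: lower means fewer inclusions and 0 means no inclusions at all.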 As to conditions: PC12 NGF-treated GFP-polyQ80 inclusion reduction.
A short description of test [3]: suppressors of polyglutamine aggregation in yeast, 75Q-TubH (AID 1616). As to conditions: S. cerevisiae 75Q-TubH polyglutamine aggregation suppression; stronger effect = higher value.
Test [4] in a line: liver-stage malaria parasite growth inhibition, primary screen, cell-based, HepG2, luciferase luminescence, HepG2 viability (AID 624349; in the data active = parasite load remaining mostly below about 12%, no sharp cut-off; inactive = mostly above about 10%;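 note: 100% = mean of DMSO negative control wells on the same plate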). As to conditions: P. berghei liver stage in HepG2, luciferase luminescence, concentration not given here; parasite load remaining: stronger effect = lower value; viability: measured here: HepG2 viability without parasites.
Test [5] can be described thus: circadian clock period modulators, cell-based, LOPAC library, luminescence reporter (AID 2774; call rule not given here;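 note: values are relative to mean of DMSO wells on each plate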). Particulars: circadian reporter cells, at 7 µM, actives lie on both sides.
Test [6] can be described thus: viability rescue of complex I mutant cybrids, primary screen, cell-based, galactose medium, ATP luminescence (AID 1645843).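 Note: positive z means more ATP and so rescue of galactose-driven cybrid death.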 As to conditions: complex I mutant cybrid cells, 72 h, stronger effect = higher value.
Test [7] in a line: Cy5 fluorescence interference with SSB-bound oligo, artefact control for HCV NS3 helicase inhibitor project, biochemical, NIH Clinical Collection, E. coli SSB (AID 743268; call rule not given here).
The subject of test [8] is Hepatitis C virus NS3 helicase. The test can be described thus: HCV NS3 helicase inhibitors, primary screen, biochemical, fluorescence polarization, NIH Clinical Collection (AID 743270; call rule not given here). Particulars: NS3 helicase binding to Cy5-dT15 DNA, stronger effect = higher value, concentration not given here.
For test [9], the target named is Single-stranded DNA-binding protein (Escherichia coli (strain K12)) (UniProt P0AGE0). The test can be described thus: E. coli SSB displacement from DNA, counter-screen for HCV NS3 helicase inhibitor project, biochemical, fluorescence polarization, NIH Clinical Collection (AID 743271; in the data active = inhibition above about 28%). As to conditions: stronger effect = higher value, concentration not given here. On the technique in general: The purpose of a counterscreen is to sort out artefacts and off-target activity.

The nature of test [10]: fluorescence interference in NS3h assay format, artefact control for HCV NS3 helicase inhibitor project, biochemical, NIH Clinical Collection (AID 743272; call rule not given here;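 note: HCV NS3 helicase with a Cy5 labelled single stranded DNA probe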). As to conditions: fluorescence interference counterscreen, stronger effect = lower value.
Test [11] can be described thus: hESC survival regulators, cell-based (AID 493140; call rule not given here;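 note: cells exposed to compounds for four days before counting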). Particulars: human embryonic stem cell survival screen; stronger effect = higher value.
Test [12] has as its target ATP-dependent translocase ABCB1 (Homo sapiens) (UniProt P08183). Nature of the test: MDR1 (ABCB1) efflux transporter inhibition, cell-based (AID 377; in the data active = fluorescence slope change above about 50%). As to conditions: MDR1-expressing cells, fluorescent substrate accumulation slope; stronger effect = higher value; concentration not given here.

Chain of ATP-dependent translocase ABCB1 (Homo sapiens) (P08183 whole entry, looked up): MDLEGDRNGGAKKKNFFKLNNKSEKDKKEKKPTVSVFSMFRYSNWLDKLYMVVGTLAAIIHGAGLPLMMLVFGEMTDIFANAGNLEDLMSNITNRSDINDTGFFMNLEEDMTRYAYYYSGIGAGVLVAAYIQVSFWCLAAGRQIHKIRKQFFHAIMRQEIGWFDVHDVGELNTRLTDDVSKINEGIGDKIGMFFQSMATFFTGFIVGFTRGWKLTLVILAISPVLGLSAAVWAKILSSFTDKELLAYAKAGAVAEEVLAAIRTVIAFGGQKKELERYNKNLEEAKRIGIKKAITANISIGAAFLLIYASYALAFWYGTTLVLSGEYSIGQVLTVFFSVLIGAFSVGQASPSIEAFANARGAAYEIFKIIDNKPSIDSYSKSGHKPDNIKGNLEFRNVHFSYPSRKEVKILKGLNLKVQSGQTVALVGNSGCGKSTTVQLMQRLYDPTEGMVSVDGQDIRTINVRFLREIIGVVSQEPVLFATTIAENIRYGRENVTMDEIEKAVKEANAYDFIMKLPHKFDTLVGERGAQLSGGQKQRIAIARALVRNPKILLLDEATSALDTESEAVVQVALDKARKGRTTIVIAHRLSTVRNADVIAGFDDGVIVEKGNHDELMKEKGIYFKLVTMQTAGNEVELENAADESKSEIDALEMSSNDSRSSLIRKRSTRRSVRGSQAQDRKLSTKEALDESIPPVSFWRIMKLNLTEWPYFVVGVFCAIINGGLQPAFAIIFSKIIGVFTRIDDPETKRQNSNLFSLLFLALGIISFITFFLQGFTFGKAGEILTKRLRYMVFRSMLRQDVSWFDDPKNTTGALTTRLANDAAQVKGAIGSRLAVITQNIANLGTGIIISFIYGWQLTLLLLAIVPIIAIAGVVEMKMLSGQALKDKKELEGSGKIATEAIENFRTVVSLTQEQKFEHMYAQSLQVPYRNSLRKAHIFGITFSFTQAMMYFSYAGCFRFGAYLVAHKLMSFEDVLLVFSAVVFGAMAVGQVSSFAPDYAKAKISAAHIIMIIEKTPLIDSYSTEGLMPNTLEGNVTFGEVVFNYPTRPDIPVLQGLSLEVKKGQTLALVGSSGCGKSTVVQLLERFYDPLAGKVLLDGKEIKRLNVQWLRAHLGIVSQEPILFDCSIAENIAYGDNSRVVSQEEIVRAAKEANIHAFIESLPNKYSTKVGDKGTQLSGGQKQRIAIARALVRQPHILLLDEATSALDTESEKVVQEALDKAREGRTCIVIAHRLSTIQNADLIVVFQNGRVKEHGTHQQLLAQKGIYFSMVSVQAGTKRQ

`NCCCC(N)CC(=O)NCC1NC(=O)C(CO)NC(=O)C(N)CNC(=O)C(C2CCN=C(N)N2)NC(=O)/C(=C/NC(N)=O)NC1=O` (stereo not drawn) (H-[Dap]S[Dap](ξβ3hOrn)[ΔAla(Z-3-ureido)][X2]; lactam 1-C; configuration not given here): the glutamate uptake change in test [1] turned out to be 13.7%. The same compound yielded an inclusion score in test [2] of 1. Also, in test [3], the aggregation suppression score came to 0.882. Turning to `C1CCN2C[C@@H]3CC(CN4CCCC[C@@H]34)[C@H]2C1`, the glutamate uptake change in [1] is -9.72%. In test [2], the inclusion score worked out at 2. Also, in [3], the aggregation suppression score is 1.48. In the case of `COC1=C2C[C@@H](C)C[C@H](OC)[C@H](O)[C@@H](C)/C=C(\C)[C@@H](OC(N)=O)[C@H](OC)/C=C\C=C(/C)C(=O)NC(=CC1=O)C2=O`, the glutamate uptake change in [1] turned out to be 10.3%. For the same compound, the aggregation suppression score in test [3] was determined as 1.43. As to `C[C@@H]1OC(Oc2c(-c3ccc(O)c(O)c3)oc3cc(O)cc(O)c3c2=O)[C@H](O)[C@H](O)[C@H]1O` (stereo partly drawn), in test [1], the glutamate uptake change was -4.44%. Also, the inclusion score in [2] came out at 2. Besides, in test [3], the aggregation suppression score is 1.5.

For the compound `CC(=O)Oc1ccc2c(c1)CCC1C2CCC2(C)C(=O)CCC12` (stereo not drawn), the glutamate uptake change in [1] is -16%. The same compound yielded an inclusion score in test [2] of 2. Also, the aggregation suppression score in [3] was 0.169.

Turning to `NC[C@@H]1O[C@H](O[C@@H]2[C@@H](CO)OC(O[C@@H]3[C@@H](O)[C@H](N)C[C@H](N)[C@H]3OC3O[C@H](CO)[C@@H](O)[C@H](O)[C@H]3N)[C@@H]2O)[C@H](N)[C@@H](O)[C@@H]1O` (stereo partly drawn), in test [1], the glutamate uptake change was -14.4%. This compound also showed an inclusion score in [2] of 2. In test [3], the aggregation suppression score amounted to 1.65.

As for `CCC(=O)O[C@@H](O[P@](=O)(CCCCc1ccccc1)CC(=O)N1C[C@H](C2CCCCC2)C[C@H]1C(=O)O)C(C)C`, the glutamate uptake change in [1] was found to be 4.48%. In test [2], this compound yielded an inclusion score of 2. Moreover, in test [3], the aggregation suppression score amounted to 0.527. Usually viability stands for a per cent measure of how many cells are alive, often set against a control. Take `CC1(C)O[C@@H]2CC3C4CCC5=CC(=O)CCC5(C)C4(F)C(O)CC3(C)[C@]2(C(=O)CCl)O1` (stereo partly drawn): in test [1], the glutamate uptake change came out at 12.8%. The inclusion score in test [2] turned out to be 2. The compound further had an aggregation suppression score in test [3] of 1.1. Further, in [4], the parasite load remaining is 190% (inactive) and the viability is 88.4%.

Regarding `CC(=O)N[C@@H](Cc1c[nH]c2ccccc12)C(=O)O`, the glutamate uptake change in test [1] was determined as 9.72%. This compound also came in with an inclusion score in test [2] of 2. The aggregation suppression score in [3] stood at 1.31. For the same compound, in test [4], the parasite load remaining was 106% (inactive) and the viability came out at 70.5%. For the compound `COc1ccc2c(c1OC)C(=O)O[C@H]2[C@@H]1c2ccccc2CCN1C`, in test [1], the glutamate uptake change is -0.43%. Further, the inclusion score in [2] worked out at 2. The compound also showed an aggregation suppression score in test [3] of 19.

Turning to `CC(C)[C@@H](C)/C=C/[C@@H](C)C1CC[C@H]2/C(=C/C=C3\C[C@@H](O)CC[C@@H]3C)CCC[C@]12C` (stereo partly drawn), the glutamate uptake change in [1] was -13.9%. In test [3], this compound showed an aggregation suppression score of 0.578. Turning to `C[C@]12CCC3c4ccc(OC(=O)CCC(=O)O)cc4CCC3C1CCC2=O` (stereo partly drawn), the glutamate uptake change in [1] was -14.3%. In test [2], this compound came in with an inclusion score of 2. The aggregation suppression score in test [3] worked out at 0.711. In the case of `NCCNC(=O)c1ccc(Cl)cc1`, the glutamate uptake change in test [1] is 11.9%. The compound further gave an inclusion score in test [2] of 2. This compound registered an aggregation suppression score in test [3] of 1.48. Moreover, the period change in test [5] was 0.02 h (inactive). Take `O=C(Cc1cccs1)NC1C(=O)N2C(C(=O)[O-])=C(C[n+]3ccccc3)CSC12` (stereo not drawn): in [1], the glutamate uptake change is -13.7%. The same compound showed an inclusion score in [2] of 2. In addition, in test [3], the aggregation suppression score worked out at 1.45. In addition, in [4], the parasite load remaining is 179% (inactive) and the viability amounted to 74.4%. On to `Nc1ncnc2c1ncn2C1OC(CO)[C@H](O)C1O` (stereo partly drawn), for which the glutamate uptake change in test [1] came to 3.91%. The compound further displayed an inclusion score in [2] of 2. In test [3], this compound registered an aggregation suppression score of 1.96. On to `Fc1ccc(C(c2ccccc2)(c2ccccc2F)n2ccnc2)cc1` (stereo not drawn), for which the inclusion score in [2] was found to be 2. With `CN(CC1COc2ccccc2O1)C(=O)Nc1nncs1` (stereo not drawn), the z-score in [6] is -0.295 (inactive). As for `O=C1CCCc2occ(C(=O)N3CCc4[nH]nc(C5CCC5)c4C3)c21`, the z-score in test [6] is 0.15 (inactive). As for `CSCc1ccc(C(=O)Nc2cccc3cccnc23)o1`, in test [6], the z-score was 1.12 (inactive).

For the compound `CC1(C)C2(c3nc(Cc4c(F)cccc4Cl)no3)CC[C@@]1(C)C(=O)O2`, the z-score in test [6] is -0.525 (inactive). In the case of `Cn1ccnc1-c1ccccc1C(=O)N1CCN(Cc2cccc(Cl)c2)CC1`, in test [6], the z-score is 0.665 (inactive). For the compound `CCn1c(C)nc2cc(OC3(C(=O)O)CCCCC3)ccc21`, the z-score in [6] was -0.565 (inactive). Turning to `COC(=O)c1ccc(N2CCC(c3ccccc3Cl)C2)nc1` (stereo not drawn), the z-score in [6] was 0.895 (inactive). As to `Cc1ccn2cc(Cn3cnc4ccc(F)cc4c3=O)nc2c1`, in test [6], the z-score was 0.645 (inactive). Turning to `CCC(=O)N(CC)c1cc(C)ccc1OC1(C(=O)O)CCSCC1`, the z-score in test [6] is -0.47 (inactive). Take `CC(C)(O)c1cn(C2CCN(C(=O)C3CC34CCCC4)CC2)nn1` (stereo not drawn): the z-score in [6] is -0.475 (inactive). In the case of `Cc1cccc2c(=O)n(Cc3ccc(Cl)s3)cnc12`, the z-score in [6] was 0.23 (inactive). As to `COc1ccccc1C(=O)N1CCN(C(=O)c2nc3ccccc3c(=O)[nH]2)CC1`, the z-score in test [6] is 0.365 (inactive). On the same count and under the same terms, in the case of `COc1ccc(C(=O)N2CCN(C(=O)c3cc(C)c(C)cc3C)CC2)cc1` it was 0.125 (inactive); in that of `C=C1C(C)(C)[C@H]2CC[C@]1(C(=O)N1CCC(n3cc(CCCC)nn3)CC1)C2`, 2.16 (inactive); in that of `Cc1ccc2c(C(=O)N3CCC(C)(C)C3)cc(-c3cnn(C(C)C)c3)nc2c1`, -0.01 (inactive).

As to `CCc1n[nH]c2c1CN(C(=O)c1cc(C)nc3ccc(F)cc13)CC2`, the z-score in [6] was -0.42 (inactive). Same read-out and setting: next, `Cc1cc(C)c(CNC(C)CCC(C)C)c(C)c1CO` (stereo not drawn): 0.435 (inactive); `CCCCCC(=O)N1CCC(n2cc(C3CCCC3)nn2)CC1`: 0.965 (inactive). In the case of `NC(=O)NCc1cn(CC2CCN(C(=O)C3CCCCCC3)CC2)nn1`, the z-score in [6] was -0.565 (inactive).

With `CCCn1cnc(NC(=O)NC2CCN(Cc3ccccc3)CC2)n1`, the z-score in [6] is 0.58 (inactive). Broadly, the inhibition is the percentage by which the read-out fell short of the control. For `CO[C@H]1/C=C/O[C@@]2(C)Oc3c(C)c(O)c4c(O)c(c5c(c4c3C2=O)=NC2(CCN(CC(C)C)CC2)N=5)NC(=O)/C(C)=C\C=C\[C@H](C)[C@H](O)[C@@H](C)[C@@H](O)[C@@H](C)[C@H](OC(C)=O)[C@@H]1C`, the fluorescence ratio in [7] was 1.02 (inactive); in test [10], 0.96 (inactive). Further, the inhibition in test [8] is 1.36% (inactive); in [9] it was 6.39% (inactive). As to `C=C(NC(=O)C(=C)NC(=O)c1csc(C2=NC3c4csc(n4)C4NC(=O)c5csc(n5)C(C(C)(O)C(C)O)NC(=O)C5CSC(=N5)/C(=C/C)NC(=O)C(C(C)O)NC(=O)c5csc(n5)C3(CC2)NC(=O)C(C)NC(=O)C(=C)NC(=O)C(C)NC(=O)C(C(C)CC)NC2C=Cc3c(C(C)O)cc(nc3C2O)C(=O)OC4C)n1)C(N)=O` (stereo not drawn), the survival in test [11] is 0.917 (inactive). In the case of `CCC(C(=O)C(C)C(O)C(C)CCc1ccc(C)c(O)c1C(=O)O)[C@H]1O[C@](CC)([C@H]2CCC(O)(CC)[C@H](C)O2)C[C@@H]1C` (stereo partly drawn), the fluorescence slope change in [12] is 130% (active). Regarding `Cc1ccccc1CNc1ncnc2c1ncn2C1OC(CO)C(O)C1O` (stereo not drawn), the period change in [5] is -0.235 h (inactive).

The record behind these values is PubChem BioAssay.
